Measured values published in PMC5540273 (PLoS ONE, 2017).

These compounds were tested on MLK3. Details: concentration: 1 μM, replicates: in singlicate; n = 1.
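Further: KINOMEscan kinase panel screen.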

SMILES | %Inh [%]
CN(C(=O)c1ccc(-c2cc(-c3c[nH]nc3-c3ccccn3)ccn2)cc1)C1CCOCC1 [GW810083] | 0
O=C(Nc1cccc(-c2nn3ncccc3c2-c2ccnc(Nc3cccc(C(F)(F)F)c3)n2)c1)c1c(F)cccc1F [GSK299495] | 0
Cl.Oc1cccc(Nc2ccnc3cc(-c4ccncc4)ccc23)c1 [GW494601] | 1
O=c1cc(N2CCOCC2)nc2n(Cc3cccc(F)c3)ccn12 [GSK2297430] | 28
COc1ccc(CNC(=O)NC2CCN(c3ccnc(Nc4ccc(OC)cc4)n3)C2)cc1 (stereo not drawn) [GSK1379727] | 0
CCc1nc(-c2cccc(C)c2)c(-c2ccnc(NCc3ccccc3)c2)s1 | 0
CCc1ccnc(/C=C/c2n[nH]c3cc(Sc4ccccc4C(=O)NC)ccc23)c1 | 20
Cc1nnc(-c2ccc(C)c(-c3ccc(C(=O)Nc4ccc(NS(C)(=O)=O)cc4)cc3)c2)o1 [GW702865] | 7
Cc1nnc(-c2ccc3ncc(-c4ccc(S(C)=O)cc4)n3c2)o1 (stereo not drawn) | 0
CC(=O)Nc1ccc(COc2ccc(Nc3ccnc4cc(-c5ccccn5)ccc34)cc2)cc1.Cl [GW440148] | 0
CCn1cnc2c(N)ncnc21 [GW345098] | 4
Cc1nnc(-c2ccc3occ(-c4ccc(C(C)O)cc4)c3c2)o1 (stereo not drawn) | 0
O=c1cc(N2CCOCC2)nc2n(Cc3cccc(Cl)c3Cl)c(C3CC3)nn12 [GSK2358994] | 14
O=C(NCCCN1CCOCC1)c1cccc(Nc2nccc(Nc3ccc(Oc4ccccc4)cc3)n2)c1 [GW663929] | 18
[2H]C([2H])(c1cccc(C(F)(F)F)c1C)n1ccn2c(=O)nc(N3CCOCC3)cc12 [GSK2336394] | 21
NS(=O)(=O)CCc1cccc(Nc2nccc(-c3c(-c4cccc(NC(=O)c5c(F)cccc5F)c4)nn4ccccc34)n2)c1 [GSK336735] | 43
Cl.Cl.Cl.Fc1ccc(-c2ncn(C3CCNCC3)c2-c2ccnc(Nc3ccccc3)n2)cc1 [SB-238039] | 0
CN1c2ccc(NCc3ccc(F)cc3)cc2-c2c(cnn2C)S1(=O)=O | 0
COCCNC(=O)c1ccc(-c2cc(C(=O)NC3CC3)cc(F)c2C)cc1 [GW868318] | 0
N#Cc1ccc(-c2cc(-c3c[nH]nc3-c3ccccn3)ccn2)cc1 [GW693028] | 0
O=C(NOCC1CC1)c1ccc(F)c(F)c1Nc1ccc(I)cc1Cl | 0
